A selection: hits, their analogues and other compounds. The true share with any hit is near 12%.
PLK1 PBD inh = blocks phosphopeptide binding to human PLK1 polo-box domain | P53350 | Plk1 PBD binding of FITC phosphopeptide, fluorescence polarization | Potency, µM, for the others: max response, negative = inhibition, most hits filed as inhibitors | 360,000 tested, 2.8% active | AID 720504; further: potency means the concentration at half of the fitted maximal effect; series mostly up to about 57 µM; on the % scale 0 is the no-effect control and ±100 the full control effect; nearly all actives have a fitted effect of over 65% in size
Target sequence (P53350 whole entry, looked up, the tested form may be a part): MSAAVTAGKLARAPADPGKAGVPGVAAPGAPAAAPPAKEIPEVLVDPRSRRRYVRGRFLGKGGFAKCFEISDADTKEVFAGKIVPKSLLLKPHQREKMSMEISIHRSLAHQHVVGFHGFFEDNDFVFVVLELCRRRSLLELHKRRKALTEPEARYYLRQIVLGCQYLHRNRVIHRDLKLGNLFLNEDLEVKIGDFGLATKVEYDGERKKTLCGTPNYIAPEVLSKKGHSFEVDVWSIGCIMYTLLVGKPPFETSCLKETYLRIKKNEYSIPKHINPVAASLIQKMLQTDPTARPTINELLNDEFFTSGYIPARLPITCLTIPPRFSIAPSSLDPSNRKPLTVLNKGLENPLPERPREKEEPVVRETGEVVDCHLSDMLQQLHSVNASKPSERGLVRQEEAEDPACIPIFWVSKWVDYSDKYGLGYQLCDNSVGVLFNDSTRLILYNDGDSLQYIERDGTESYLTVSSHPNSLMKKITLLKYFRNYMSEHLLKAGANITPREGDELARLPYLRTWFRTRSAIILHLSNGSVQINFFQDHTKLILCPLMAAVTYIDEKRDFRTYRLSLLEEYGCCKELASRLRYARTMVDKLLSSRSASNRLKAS
HP1b binding inh = HP1-beta chromodomain-methylated histone interaction inhibition; 390,000 tested, 0.56% active; Potency, µM (series often up to 114 µM), inactives show at the highest dose activity change, negative = inhibition, hits mostly inhibitors; P83916; AID 540317; AlphaScreen HP1-beta / biotin-H3K9me3 peptide binding; further: potency means the concentration at half of the fitted maximal effect; nearly all actives have a fitted effect of over 70% in size
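AlphaScreen: HP1-beta (50 nM) preformed 30 min with biotin-H3(1-18)K9me3 peptide (50 nM) in PBS pH 7.4, 0.01% Tween-20. Compound added for 30 min at RT, then streptavidin donor/nickel chelate acceptor beads (10 ug/mL) for 30 min.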
BAZ2B inh = BAZ2B (human) inhibition. Q9UIF8. Potency, µM (series often up to 114 µM), for inactives: at the top dose activity change, negative = inhibition, hits mostly inhibitors. AID 504333. 360,000 tested, 4.4% active. AlphaScreen BAZ2B-H3K14Ac peptide displacement; further: potency means the concentration at half of the fitted maximal effect; on the % scale 0 is the no-effect control and ±100 the full control effect; nearly all actives have a fitted effect of over 60% in size
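Compounds, titrated to a top concentration of 110 uM, were incubated 30 min at room temperature with preformed BAZ2B/acetyl-K14 H3 peptide complex (50 nM each). Proximity signal was measured by AlphaScreen after 20 min with beads.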
JMJD2A Tudor = inhibitors of human JMJD2A Tudor domain; O75164; AlphaScreen JMJD2A-Tudor / H3K4me3 peptide binding; Potency, µM (series often up to 114 µM), for inactives: top-dose activity change, negative = inhibition, actives largely listed as inhibitors; 390,000 tested, 4.4% active; AID 504339; further: potency means the concentration at half of the fitted maximal effect; on the % scale 0 is the no-effect control and ±100 the full control effect; nearly all actives have a fitted effect of over 50% in size
PI5P4K alpha inh = blocks human PI5P4K alpha kinase activity; P48426; PI5P4Kalpha enzyme, ADP-Glo luminescence, 60 min; active compounds read low; max response, %; 330,000 tested, 1.2% active; active means max response of -50% or lower; inconclusive means between -30% and -50%; inactive means -30% or higher; further: value at the top dose of about 77 µM; on the % scale 0 is the no-effect control and ±100 the full control effect
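qHTS, 1536-well: enzyme/substrate mix, compound by pin tool, 5 microM ATP final; RT 60 min; ADP-Glo reagents 1 (45 min) then 2 (30 min); luminescence.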
G9a block = G9a (human) methyltransferase inhibition | Q96KQ7 | G9a H3K9 monomethylation, AlphaScreen, 2 h | Potency, µM (doses to about 102 µM), inactives show at the highest dose activity, negative = inhibition, usual class: inhibitors | 350,000 tested, 8.8% active | AID 504332; further: potency means the concentration at half of the fitted maximal effect; on the % scale 0 is the no-effect control and ±100 the full control effect; nearly all actives have a fitted effect of over 75% in size
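AlphaScreen read-out: biotin-H3K9 peptide (500 nM) methylation by 20 nM enzyme with 20 uM SAM, 2 h at room temperature after 15 min compound preincubation; anti-monomethyl H3K9 antibody plus donor/acceptor beads, 10 min dark.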
The depositor's hits bear a star; ? = inconclusive; · = no result shown; [ ] = dose if it differs, or a comment. Unless noted, the call rests on the fitted dose curve; in most records, active means well fitted curve in the direction sought with a large enough effect; inconclusive means small, poorly fitted or top-dose-only effect, or another doubt; inactive means no such curve, though single readings can be large; an effect the other way counts as inactive or inconclusive.

SMILES	PLK1 PBD inh	HP1b binding inh	BAZ2B inh	JMJD2A Tudor	PI5P4K alpha inh	G9a block
Cc1cc(C(=O)COC(=O)C2=NNC(=O)CC2)c(C)n1-c1ccc(OC(F)F)cc1	-6%	-14%	-7%	?	-7	50µM*
COc1ccc(N2CCN(C(C)C(=O)Nc3nnc(C)s3)CC2)cc1 (stereo not drawn)	12%	-3%	-16%	?	6	56µM*
COc1cc(C[C@@H]2C(=O)OC[C@H]2Cc2ccc(OC)c(OC)c2)ccc1O	-1%	31%	-6%	-15%	0	19%[2.33 µM]
O=C(CN1C(=O)c2ccccc2C1=O)OCC(=O)c1ccc(F)cc1	0%	10%	5%	-21%	3	50µM*
CSc1ccccc1C(=O)Nc1ccc(C)cc1C	-2%	8%	-15%	-3%	-1	?
CN(C)c1ccc(O)c2c1CC1CC3[C@@H](N(C)C)C(=O)C(C(N)=O)=C(O)[C@]3(O)C(=O)C1=C2O (stereo partly drawn)	-22%	26%	3.5µM*	-12%	?	10µM*
COc1ccc(/C=C/C(=O)Nc2ccc(OC)nc2)cc1	-1%	43%	-8%	-8%	0	21%
CCOC(=O)N1CCc2c(sc(NCc3sccc3C)c2C(=O)Nc2ccc(OC)cc2OC)C1	·	-2%	?	?	·	3.5µM*
CC1=CC(C)(C)N2C(=O)C(=O)c3cc(OC(=O)c4ccco4)cc1c32	27µM*	32µM*	35µM*	35µM*	?	35µM*
CCOC(=O)C(Sc1cc(C)nc(N)n1)C(C)=O (stereo not drawn)	-29%	3%	-1%	56µM*	-8	18µM*
CCOC(=O)C1CCN(Cc2cc(=O)oc3cc(C)c(Cl)cc23)CC1	27µM*	16%	18%	?	-7	17%
Cc1ccc2nc(SCc3nc4ccccc4c(=O)[nH]3)[nH]c2c1	?	2%	-17%	?	-30	40µM*
C=CCNC(=O)CC1Nc2c3ccccc3nc(=S)n2C1=O (stereo not drawn)	-19%	46%	-22%	0%	-7	35µM*
CCN(CC)CCOC(=O)c1ccc(N/C=C(/C#N)c2nc(-c3ccc(OC)c(OC)c3)cs2)cc1	5%	14µM*	-33%	35µM*	-77*	1.6µM*
CCOc1ccc(S(=O)(=O)NN=C2CCN(C(C)=O)CC2)cc1	-4%	37%	2%	-12%	3	50µM*
COc1cc([N+](=O)[O-])c(N2CCOCC2)c([N+](=O)[O-])c1OC	4%	0%	?	-22%	-2	?
CCOc1cc(-c2nc(-c3ccccc3)c(-c3cc([N+](=O)[O-])ccc3C)[nH]2)ccc1O	-4%	-30%	?	?	-3	14µM*
O=C(NCC(c1ccco1)N1CCc2ccccc21)c1ccc([N+](=O)[O-])cc1 (stereo not drawn)	-4%	-2%	-7%	-22%	4	26%[2.33 µM]
CC(OC(=O)C1CC1)C(=O)Nc1cccc(S(=O)(=O)N2CCOCC2)c1 (stereo not drawn)	-8%	13%	·	-1%	-2	·
O=C(CSCc1ccco1)N1CCc2ccccc21	-16%	18%	-27%	-24%	4	71µM*
O=c1c(-c2ccc(Cl)cc2)nc2cnc(N3CCOCC3)nc2n1C1CC1	·	·	·	·	·	-10%[12.7 µM]
O=C(NCCC1=CCCCC1)Nc1ccc2nsnc2c1	2%	76%	-29%	26%	0	40µM*
CCN(CC)S(=O)(=O)c1ccc(N2CCOCC2)c(NS(=O)(=O)c2cc(C(C)(C)C)ccc2C)c1	?	?	1%	?	2	10µM*
CCCc1cc(C(N)=O)c(NC(=O)c2cc(C)on2)s1	?	-3%	-2%	-20%	·	?
Cc1cc(NC(=O)CSc2nc3c([nH]c4ccccc43)c(=O)n2-c2cccc(Cl)c2)no1	·	23%[57 µM]	3%	-16%	·	15%[59 µM]
SMILES	PLK1 PBD inh	HP1b binding inh	BAZ2B inh	JMJD2A Tudor	PI5P4K alpha inh	G9a block
COc1cccc(CN2CCN(C(=O)C3CCC(=O)N(C4CCCC4)C3)CC2)c1 (stereo not drawn)	-8%	33%	-1%	-16%	3	-4%
Cc1cc(C(=O)CSc2nncs2)c(C)n1-c1ccc2c(c1)OCO2	-2%	?	45µM*	?	·	?
Nc1ncnc2c1ncn2[C@@H]1O[C@H](CNCC#Cc2ccccc2)[C@@H](O)[C@H]1O	?	89%	·	-19%	10	·
COc1ccccc1-n1c(N)c(C(N)=O)sc1=S	19µM*	-13%	-1%	-14%	·	-9%[0.0925 µM]
COc1ccc2c(c1)CC/C(=C/c1ccco1)C2=O	-5%	?	35µM*	-34%	1	?
CCCCC[C@@H](C)N1C[C@@H](COCc2ccccc2)Oc2cc(N3CCC[C@H]3COC)ccc2S1(=O)=O	0%	·	·	·	6	·
O=C(NCc1ccc(Cl)cc1)c1ccc(CNc2c(N3CCCC3)c(=O)c2=O)cc1	3%	30%	0%	-5%	7	1%
O=C1/C(=C/c2ccc(O)c([N+](=O)[O-])c2)SC(=S)N1Cc1ccccc1	?	?	?	4µM*	-7	3.5µM*
COc1ccc(NC(=O)c2cnc(Nc3ccc(C)c(Cl)c3)c3ccccc23)c(OC)c1	·	32%	2%	2%	·	0%[59 µM]
Cc1c(NC(=O)c2nc3ccccc3nc2N2CCCCC2)cccc1[N+](=O)[O-]	·	-12%	?	?	·	-51%[59 µM]
Nc1c(N=Nc2ccccc2F)c(=O)[nH]n1-c1ccccc1	-11%	10%	?	?	42	-43%
Nc1ccc(C(=O)N/N=C/c2cn(Cc3ccc(F)cc3)c3ccccc23)cc1	-3%	13%	?	?	-11	5%
CC(=O)Nc1ccc(C2=NN(CC#N)C(=O)SC2)cc1	-3%	28%	-2%	2%	·	48%[12.7 µM]
Cc1cc(C=C2C(=O)CCCC2=O)c(C)n1-c1ccccc1	?	-12%	50µM*	?	?	50µM*
CCCCc1nc(SCc2ccc([N+](=O)[O-])cc2)n[nH]1	-6%	44%	-2%	-6%	-8	·
Cc1nnc(N2C(=O)C(=O)/C(=C(\O)c3ccc4c(c3)CC(C)O4)C2c2ccccc2)s1 (stereo not drawn)	-14%	12%[57 µM]	-26%	-29%	-19	7%
N#CC(=C1NC(=O)c2ccccc21)c1nc2ccccc2n1CCO	-10%	·	·	·	1	·
COc1ccc(CCNC(=S)N2CCN(S(=O)(=O)c3cccc(F)c3)CC2)cc1	-19%	10%	12%	2%	2	50µM*
COc1ccc(C(O)c2nc(-c3cccc(F)c3)cs2)cc1 (stereo not drawn)	-3%	·	·	·	16	·

Screening results (PubChem BioAssay)
